In the library only some 9.3% were active in any assay of this set; here they are far more common.
NPC1 promoter act: activators of NPC1 promoter. AID 485313. Potency, µM (titrated, usually from 9.22 µM), without a hit: at the top dose activation, most hits filed as activators. Huh7 NPC1 promoter luciferase reporter, 24 h. actives 2.4% (n = 320,000); further: % of control where 0% means no effect; nearly all actives have a fitted effect of over 60% in size
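Readout is luciferase luminescence, reflecting NPC1 promoter activation in stably transfected Huh7 cells after 24 h compound exposure at 37 °C in reduced-serum medium with 10% FBS.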
ELG1 DNA repair: inhibitors of ELG1-dependent DNA repair in HEK293T cells | HEK293T ELG1-luciferase reporter, luminescence, 16 h; DNA damage induced by 5-fluorouridine | Potency, µM (doses to about 46.1 µM), for the others: at the top dose activity change, negative = inhibition, most hits filed as inhibitors | actives 2.3% (n = 330,000) | AID 504467; further: on the % scale 0 is the no-effect control and ±100 the full control effect; nearly all actives have a fitted effect of over 55% in size
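In this reporter screen, reduction of luminescence relative to DMSO vehicle indicated activity. Compounds and 5-fluorouridine were added together to 2,000 cells per well, incubated for 16 hr at 37 °C, then developed with ONE-Glo.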
Rab9 prom act: activates the Rab9 promoter; AID 485297; Huh7 Rab9 promoter-luciferase reporter, luminescence, 24 h; actives 2.8% (n = 320,000); Potency, µM (highest dose often 9.22 µM), for the others: top-dose activation, negative = inhibition, most hits filed as activators; further: % of control where 0% means no effect; nearly all actives have a fitted effect of over 60% in size
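Quantitative HTS format; Huh7 Rab9-luciferase reporter cells (1500/well) receive compound 2 h post-plating, incubate 24 h at 37 °C, then get luciferase reagent for 10 min before luminescence reading.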
FLuc counter: inhibits or activates purified firefly luciferase, miR-21 counter-screen; P08659; purified FLuc, Km substrates, luminescence inhibition; Potency, µM (highest dose often 57.5 µM), for the others: at the top dose activity change, negative = inhibition, most hits filed as inhibitors; actives 6.9% (n = 360,000); AID 588342;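 further: plate controls were vehicle for no effect and reference inhibitor for full effect; nearly all actives have a fitted effect of over 55% in size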
Target sequence (P08659 whole entry, looked up): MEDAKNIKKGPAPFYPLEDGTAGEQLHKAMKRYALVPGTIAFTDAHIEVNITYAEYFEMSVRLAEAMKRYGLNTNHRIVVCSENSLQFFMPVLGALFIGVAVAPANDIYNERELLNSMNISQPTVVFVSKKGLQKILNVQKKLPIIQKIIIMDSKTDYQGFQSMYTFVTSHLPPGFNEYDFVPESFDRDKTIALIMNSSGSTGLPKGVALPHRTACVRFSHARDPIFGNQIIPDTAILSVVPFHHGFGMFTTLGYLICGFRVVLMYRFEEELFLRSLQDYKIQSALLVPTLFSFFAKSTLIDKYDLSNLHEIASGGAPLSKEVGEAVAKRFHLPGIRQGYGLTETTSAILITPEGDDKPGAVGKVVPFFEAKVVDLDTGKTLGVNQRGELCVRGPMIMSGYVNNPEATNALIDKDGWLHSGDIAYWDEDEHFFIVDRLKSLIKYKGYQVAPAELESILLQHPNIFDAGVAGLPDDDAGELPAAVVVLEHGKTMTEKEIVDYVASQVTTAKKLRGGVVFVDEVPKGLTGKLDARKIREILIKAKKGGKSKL
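Purified P. pyralis luciferase (10nM final) with 10uM D-luciferin and 10uM ATP (Km levels) in 50mM Tris acetate pH 7.5, 10mM Mg acetate, 0.01% Tween-20, 0.05% BSA; qHTS 6-point titration, ~60 µM downward; luminescence read.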
ELG1 genotoxic: inducers of genotoxicity in HEK293T ELG1-luciferase cells | HEK293T ELG1-luciferase reporter, luminescence, 16 h | AID 504466 | actives 1.3% (n = 330,000) | Potency, µM (series often up to 46 µM), for the others: at the top dose activity change, positive = activation, usual class: activators; further: % of control where 0% means no effect; nearly all actives have a fitted effect of over 60% in size
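ELG1-luciferase HEK293T cells, 2,000/well; compound pinned in; 16 hr, 37 °C, 5% CO2; ONE-Glo, 30 min RT; luminescence on CCD imager.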
SMN2 splice up: enhancers of SMN2 splice variant expression. HEK293 SMN2-luciferase splicing reporter, luminescence, 30-36 h. Potency, µM (series often up to 46.1 µM), without a hit: top-dose activity change, positive = activation, hits mostly activators. actives 2.8% (n = 210,000); further: % of control where 0% means no effect; nearly all actives have a fitted effect of over 55% in size
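qHTS luciferase splicing reporter: luminescence rises when SMN2 exon 7 is included in transfected HEK293 cells. Compound exposure lasted 30-36 h at 37C, with 4.5 mM final sodium butyrate as control, followed by a ONE-Glo read.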
* hit, by the source's call; ? = inconclusive; · = no result given; [ ] = remark or other dose. The call rests on the fitted dose curve; in most records, active means well fitted curve in the direction sought with a large enough effect; inconclusive means small, poorly fitted or top-dose-only effect, or another doubt; inactive means no such curve, though single readings can be large; an effect the other way counts as inactive or inconclusive. Potency means the concentration at half of the fitted maximal effect.

SMILES | NPC1 promoter act | ELG1 DNA repair | Rab9 prom act | FLuc counter | ELG1 genotoxic | SMN2 splice up
CCCOc1ccc(-c2csc3nc[nH]c(=O)c23)cc1 | 3.2µM* | ? | 1.6µM* | ? | ? | ·
Cc1nc([N+](=O)[O-])cn1-c1nc2ccccn2c1[N+](=O)[O-] | 1% | -5% | -4% | 0% | 0% | 2%[9.22 µM]
Cc1cc(Cl)ccc1NC(=O)c1ccc2c(c1)OCO2 | 2.2µM* | ? | 3.5µM* | 12µM* | ? | ·
COc1ccc(Cn2ccnc2SCC(=O)NC2CCCC2)cc1 | -2% | -6% | 1% | 8% | -6% | ·
CCN(CC1CCCO1)C(=O)c1cc(COc2cc(C)c(Cl)c(C)c2)on1 (centres undefined) | 3.2µM* | ? | 2.2µM* | 13µM* | ? | ·
O=C(CSCc1ccc(F)cc1)Nc1ccc(N2CCOCC2)cc1N1CCOCC1 | -1% | ? | -12% | 9% | 3% | ·
COc1ccc(OC)c2nc3c(cc12)CCC3 | ? | -7% | 29% | -3% | -1% | ·
CC(C)(C)OC(=O)N1CCC(NC(=O)c2[nH]cnc2C(=O)Nc2ccon2)CC1 | 0% | ? | -4% | -1% | -2% | ·
Cc1c(C(=O)N/N=C/c2ccc(Cl)cc2)[nH]c2ccc(Cl)cc12 | -18% | 1% | -19% | -13% | 3% | ?
COc1cc(OC)cc(C(=O)N[C@H](C(=O)NCCc2c[nH]c3ccccc23)C(C)C)c1 | -9% | -15% | 2% | 4% | -1% | 13%
COc1ccc(CN2CCC(n3nccc3NC(=O)c3ccc4c(c3)OCO4)CC2)cc1C | 0% | 2% | 3% | -5% | 0% | ·
COc1cccc(-n2c(CN3CCN(c4ccccc4)CC3)nc3ccc([N+](=O)[O-])cc3c2=O)c1 | 0% | 18µM* | -2% | -1% | 1% | -4%
COc1cc(/C=C/c2ccc3c(Br)cc(Br)c(O)c3n2)ccc1O | -11% | ? | -33% | -4% | ? | ·
O=C(CCN=C1NS(=O)(=O)c2ccccc21)OCc1ccccc1 | -1% | 2% | 0% | -1% | -3% | ·
CCCC(c1nnnn1C(C)(C)CC)N1CCN(C(=O)c2ccco2)CC1 (centres undefined) | -5% | -5% | 0% | 2% | 7% | ·
CCc1ccc(NC(=O)C2=CC(c3ccc(OC)c(OC)c3)=NS(=O)(=O)N2C)cc1 | -16% | 13µM* | -16% | -15% | -9% | ·
Nn1c(COc2cccc(Cl)c2)nc2ccccc2c1=O | 16% | ? | 25% | ? | 9% | ?
COc1cc(/C=N/O)ccc1OCc1ccccc1Cl | 3.2µM* | ? | 1.6µM* | 6.7µM* | 16µM* | 11µM*
Fc1ccccc1-n1ncc2c1ncn1nc(-c3ccccc3Cl)nc21 | · | · | · | 0.95µM* | · | 5%
Cc1cc(-c2nnc(CSc3nnc(NC(=O)c4ccc(C(C)(C)C)cc4)s3)o2)ccc1[N+](=O)[O-] | 2.5µM* | ? | ? | 1.7µM* | ? | ·
CCC(C)(C)NC(=O)C(c1ccc(OC)cc1)N(C(=O)CCC(=O)Nc1cc(C)on1)c1ccc2c(c1)OCCO2 (centres undefined) | -7% | -2% | -8% | ? | 1% | ·
CC1CCN(C(=O)Cn2nnc(-c3ccc(C(C)C)cc3)n2)CC1 | 8% | -3% | 2% | 17µM* | -2% | ·
O=S(=O)(c1ccc(NC(=S)NCCC(c2ccccc2)c2ccccc2)cc1)N1CCOCC1 | -2% | 18µM* | -2% | 0% | -3% | -55%
Oc1ccc(-c2nccc(-c3cccs3)n2)cc1 | ? | ? | 22% | 8.5µM* | ? | ?
Cc1ccc2nc(-c3ccc(NC(=O)c4ccc(N)cc4)c(S(=O)(=O)O)c3)sc2c1 | · | · | · | · | · | 4µM*
SMILES | NPC1 promoter act | ELG1 DNA repair | Rab9 prom act | FLuc counter | ELG1 genotoxic | SMN2 splice up
CN(C)c1nc(NCc2ccccc2)nc(N/N=C/c2ccc(Br)cc2)n1 | -2% | -2% | -16% | -1% | 7% | 3%
CCC(=O)Nc1cccc(-c2nc3ccccc3c(=O)o2)c1 | -4% | 9% | 5% | ? | -3% | -10%
C=CCNc1nc(Nc2cc(Cl)ccc2OC)nc(OC)n1 | 12% | -6% | 5% | -1% | 1% | ·
CCOC(=O)c1cnn(C(=O)c2ccccc2)c1N | -1% | 1% | 4% | 19µM* | 1% | -8%
COc1ccc(-c2csc3nc[nH]c(=O)c23)cc1OC | -1% | 3% | 7%[1.84 µM] | -3% | 0% | ·
CC1(C)CC[C@]2(CO)CC[C@]3(C)C(=CCC4[C@@]5(C)CC[C@H](O)[C@@](C)(CO)C5CC[C@]43C)[C@@H]2C1 (some centres undefined) | · | 2% | · | · | -2% | ·
CCc1ccc2c(COC(=O)c3n[nH]c4ccccc34)cc(=O)oc2c1 | ? | ? | ? | 5.4µM* | ? | ?
COc1cc2c(cc1OC)CN(C(=O)CSc1nc(C)cc(C)c1C#N)CC2 | 0% | 2.6µM* | -6% | -6% | -4% | 0%
COc1ccc(NC(=O)Cc2csc(C)n2)cc1 | · | · | · | -2% | · | 6%
CCn1c(C)cc(C(=O)CSc2nnnn2C2CCCC2)c1C | 0.71µM* | ? | 0.71µM* | 1.9µM* | ? | ·
CCOCCn1c(=NC(=O)CSCC(=O)Nc2cc(C)on2)sc2cc(OC)ccc21 | -2% | 15µM* | 6% | 0% | 0% | ·
CC(C)(C)c1csc(N/N=C/c2ccc(O)cc2)n1 | 29% | ? | ? | 21µM* | ? | ·
Cc1ccc(OCCn2c(CCNC(=O)C3CCCCC3)nc3ccccc32)cc1 | · | · | · | 5% | · | 6%
O=C(Nc1ccc(CN2CCOCC2)cc1)c1ccccc1F | 3.2µM* | ? | ? | ? | ? | 11µM*
CN(C(=O)COC(=O)COc1ccc(Cl)cc1Cl)c1c(N)n(Cc2ccccc2)c(=O)[nH]c1=O | -3% | 20% | 1% | -12% | 0% | ·
CSc1nnc(NC(=O)c2ccc(C)c(S(=O)(=O)N3CCOCC3)c2)s1 | 26% | ? | 6% | ? | ? | 11µM*
CCCCCCCCCCCCC/C=C/[C@@H](O)C(CO)NC(C)=O (some centres undefined) | · | · | · | · | · | 2%
O=C(CCNc1n[nH]c(=O)[nH]c1=O)N/N=C/c1ccc(C(F)(F)F)cc1 | -3% | -10% | -7% | -3% | 6% | -1%
COc1ccc(-c2cc(CNS(=O)(=O)c3ccc(NC(C)=O)cc3)on2)cc1 | 0% | -7% | 1% | -1% | -4% | ·
C[C@@H]1NS(=O)(=O)[C@H]2C[C@@H]3C=C[C@]2(O3)[C@H]1OC(=O)c1ccc(C(C)(C)C)cc1 | -2% | 1% | -8% | -4% | -1% | ·
